Assay results published in the supplement of paper PMC7801607.

What was measured:
[1] = system: CHO; test: % viability of CHO cells (MTT); higher = less toxic; settings: 48 h
Summary of the method: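 CHO cells were seeded at 10^6 cells/well in 200 µL and left overnight to attach. The medium was then replaced with fresh medium containing compound at 2 or 20 µM for 48 h. Survival was read colorimetrically with the tetrazolium (MTT) assay. Percent viability was expressed relative to untreated cells.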

[2] = system: HepG2-A16-CD81; test: % inhibition of HepG2 viability (CellTiter-Glo); higher = more toxic; settings: 5 µM;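 note: HepG2-A16-CD81 hepatoma cells plated as in the liver-stage assay but without sporozoites, with DMSO wells as negative and 25 µM puromycin as positive control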
[3] = system: Plasmodium falciparum NF54 stage IV/V gametocytes; test: % inhibition of gametocyte viability (PrestoBlue); higher = more inhibition; settings: 48 h
Summary of the method: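 Stage IV/V NF54 gametocytes (2% gametocytaemia, 5% haematocrit, 100 µL/well) were exposed to compound at 1 or 5 µM. Incubation was 48 h at 37 °C, stationary and hypoxic, followed by 10 µL PrestoBlue for 2 h. Fluorescence at 612 nm was read on 70 µL of transferred supernatant. Percent inhibition of gametocyte viability was normalised to DMSO and kill controls from a single run.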

[4] = system: Plasmodium falciparum NF54 asexual blood stage; test: % inhibition of asexual blood stage proliferation (pLDH); higher = more inhibition; settings: 72 h
Summary of the method: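 Plasmodium falciparum NF54 ring-stage cultures (1% haematocrit, 2% parasitaemia) were exposed to compound at 2 or 20 µM in 96-well plates. Incubation was 72 h at 37 °C under 4% CO2, 3% O2 and 93% N2. Survival was read colorimetrically at 620 nm with the parasite lactate dehydrogenase assay. Percent inhibition of asexual proliferation was normalised to DMSO and kill controls, and the screen was run on two separate occasions.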

[5] = system: Plasmodium falciparum NF54 stage IV/V gametocytes; test: % inhibition of gametocyte viability (ATP bioluminescence); higher = more inhibition; settings: 24 h
Summary of the method: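 In 96-well plates, compound at 1 or 5 µM was added to 30,000 density-gradient-enriched stage IV/V NF54 gametocytes per well and incubated for 24 h at 37 °C. ATP readout used the Promega BacTiter Glo bioluminescence system. Percent inhibition of gametocyte viability comes from a single run, normalised to control wells.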

[6] = system: Plasmodium falciparum NF54 stage IV/V gametocytes; test: % inhibition of gametocyte viability (luciferase reporter); higher = more inhibition; settings: 48 h
Summary of the method: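 Percent inhibition was normalised to controls from a single run. Stage IV/V gametocytes of the NF54-Pfs16-GFP-Luc line, at 2% gametocytaemia and 2% haematocrit, were exposed to compound at 1 or 5 µM for 48 h at 37 °C under stationary, hypoxic conditions. Luminescence was then read from 30 µL lysate mixed with 30 µL Promega luciferin substrate on a GloMax-Multi+ reader with 10 s integration.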

| Compound | % viability of CHO cells ([1]; 2 µM) | % viability of CHO cells ([1]; 20 µM) | % inhibition of HepG2 viability [2] | % inhibition of gametocyte viability ([3]; 1 µM) | % inhibition of gametocyte viability ([3]; 5 µM) | % inhibition of asexual blood stage proliferation ([4]; 2 µM) | % inhibition of asexual blood stage proliferation ([4]; 20 µM) | % inhibition of gametocyte viability ([5]; 1 µM) | % inhibition of gametocyte viability ([5]; 5 µM) | % inhibition of gametocyte viability ([6]; 1 µM) | % inhibition of gametocyte viability ([6]; 5 µM) |
| --- | --- | --- | --- | --- | --- | --- | --- | --- | --- | --- | --- |
| OB1OCc2cc(Cl)ccc21 | 90.1% | 100% | -4.78% | < 0% | < 0% | 2.76% | -5.4% | < 0% | < 0% | < 0% | < 0% |
| N=c1n(CCN2CCCCC2)c2ccccc2n1CC(O)COc1ccc(Cl)cc1Cl (centres undefined) | 82.7% | -3.8% | 5.14% | 38.8% | 66% | 76.8% | 85.7% | 85.7% | 88.1% | 40.7% | 97% |
| CCc1nc2ccccn2c1C(=O)NCc1ccccc1 | 123% | 58.5% | 6.82% | < 0% | < 0% | 6.85% | 18.2% | < 0% | < 0% | < 0% | 8.65% |
| CN(C)[C@@H]1C(=O)C(C(N)=O)=C(O)[C@@]2(O)C(=O)C3=C(O)c4c(O)c(NC(=O)CN5CCCC5)cc(F)c4C[C@H]3C[C@@H]12 | 99.3% | 125% | 21% | 13.1% | < 0% | 72.1% | 88% | < 0% | < 0% | < 0% | < 0% |
| O=C(NCc1ccc2c3c(cccc13)C(=O)N2)c1cccs1 | 135% | 156% | 1.86% | < 0% | < 0% | 6.3% | 16% | < 0% | < 0% | < 0% | 16.9% |
| O=C(NCc1ccc(F)cc1)c1c(O)c2ncccc2[nH]c1=O | 121% | 91.5% | 5.33% | < 0% | 20.1% | 54.8% | 31.4% | 3.16% | < 0% | 5.58% | < 0% |
| CC(C)(C)c1cc(C(=O)/C(C#N)=N/Nc2cccc(Cl)c2)no1 | 113% | 97.4% | 44.1% | < 0% | < 0% | -1.08% | 24.2% | < 0% | < 0% | < 0% | < 0% |
| CN(O)C(=O)c1cc2c(CN3CCC[C@H]3C(N)=O)cn(Cc3ccc(F)cc3)c2cn1 | 96% | 119% | -5.55% | 31.6% | 30.7% | 16.8% | 52.7% | < 0% | < 0% | < 0% | < 0% |
| COC(=O)Nc1nc2cc(S(=O)c3ccccc3)ccc2[nH]1 (centres undefined) | 118% | 78% | 12.1% | 10.1% | 11.8% | 8.21% | 7.99% | 1.75% | < 0% | < 0% | < 0% |
| CC1(C)C[C@H]1C(=O)N/C(=C\CCCCSC[C@@H](N)C(=O)O)C(=O)O | 229% | 49.5% | -5.39% | 25.1% | 25.8% | 20.8% | 20.1% | < 0% | < 0% | < 0% | < 0% |
| O=C(Nc1nnc(-c2ccc(Cl)cc2)o1)c1ccc(F)cc1 | 94.3% | 106% | -1.68% | < 0% | 0.779% | 23.1% | -13.5% | < 0% | < 0% | < 0% | 1.27% |
| C=CCN(C(=O)OCc1ccc([N+](=O)[O-])cc1)C1CCN(CC[C@](C)(CN(C)S(=O)(=O)c2ccccc2)c2ccccc2)CC1 | 129% | 122% | -6.75% | 4.29% | 13.4% | 59.7% | 78.9% | < 0% | 32% | 2.56% | < 0% |
| Cc1cc(CCOc2c(C)cc(-c3nnn(C)n3)cc2C)on1 | 100% | 105% | -1.96% | 26.4% | 21.8% | 12.7% | 31% | < 0% | < 0% | 4.37% | 32.2% |
| O=C(Nc1[nH]c(=O)ncc1F)c1ccccc1 | 103% | 106% | 1.79% | 1.43% | 5.2% | 2.42% | 1.98% | < 0% | < 0% | < 0% | < 0% |
| CC[C@@]1(O)C(=O)OCc2c1cc1n(c2=O)Cc2cc3c(CN(C)C)c(O)ccc3nc2-1 | 88.8% | 67.7% | 35% | 21.5% | 26.1% | 14.3% | 82.3% | 6.83% | < 0% | 1.24% | 5.33% |
| O=C(Nc1ccccc1)N(Cc1cc(Br)ccc1O)c1ccc(F)cc1 | 99.5% | 61.3% | -2.44% | 27.2% | 8.98% | 6.3% | 14.7% | < 0% | < 0% | < 0% | < 0% |
| CC(C)Oc1ccc(-c2nc(-c3cccc4c3CC[C@@H]4NCCO)no2)cc1C#N | 113% | 117% | -1.14% | 16.7% | 7.83% | 78.4% | 87.9% | 14.3% | 84.7% | < 0% | < 0% |
| Nc1nc(O)c(Br)c(-c2ccccc2)n1 | 89.3% | 61.8% | 7.28% | < 0% | 16.6% | 6.53% | 33.7% | < 0% | < 0% | 1.49% | 9.71% |
| C[C@H](c1cccc2ccccc12)N(C)Cc1ccccc1 | 98.5% | 116% | 0.334% | 6.61% | 7.59% | 9.39% | 18.9% | < 0% | < 0% | < 0% | < 0% |
